# Source: PMC5540273 (PLoS ONE, 2017)
# Experiments:
# [1] = system: JAK1(JH2domain-pseudokinase)
# 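Also: kd values determined as follow-up on hits from a single-replicate KINOMEscan panel screen.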
structure (smiles),measurement,setting,value
CCn1c(-c2ccoc2)nc2cnccc21 [SB-733887],Kd,INSR,> 10 µM
Nc1nc(-c2ccccc2F)c(-c2ccnc3ccccc23)s1 [GW560459],Kd,INSR,> 10 µM
Fc1cccc(CSc2nnc(-c3ccc4c(c3)CCO4)o2)c1,Kd,IRAK4,> 10 µM
Cc1cc(Nc2nc(-c3cccc(C)n3)nc3ccccc23)ccn1 [GW872411],Kd,[1],0.41 µM
Nc1nc(N)c2nc(-c3ccccc3)[nH]c2n1 [SKF-12778],Kd,[1],0.15 µM
CN(C)c1cc(-c2ccc3c(N)n[nH]c3c2)nc(N)n1 [GSK2219329],Kd,KIT-autoinhibited,> 10 µM
